The nature of test [1]: NCI Yeast Anticancer Drug Screen. Data for the rad50 strain (AID 155).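 Note: 0% = growth of vehicle-only cultures of the same strain.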 The following applies: S. cerevisiae rad50 strain growth inhibition, stronger effect = higher value. In a few lines: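 Vehicle-treated cultures provide the reference for the growth inhibition reported for compound-exposed, repair-deficient yeast.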
The nature of test [2]: NCI Yeast Anticancer Drug Screen. Data for the mec2-1 strain (AID 157). The following applies: S. cerevisiae mec2-1 strain, stronger effect = higher value. In short, it runs like this:
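Test agents were screened against the mec2-1 yeast strain, with defined DNA repair or cell cycle alteration. Growth was scored as inhibition against vehicle-only controls.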

Test [3] is described as follows: NCI Yeast Anticancer Drug Screen. Data for the sgs1 mgt1 strain (AID 161).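 Note: 0% = growth of cultures given vehicle only.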 The following applies: S. cerevisiae sgs1 mgt1 strain, stronger effect = higher value. In short, it runs like this: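 Inhibition of yeast growth, normalised to vehicle-treated controls, is reported for a strain bearing genetic alterations in DNA damage repair.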
A short description of test [4]: NCI Yeast Anticancer Drug Screen. Data for the cln2 rad14 strain (AID 165).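 Note: 0% = growth equal to vehicle treated cultures.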 The following applies: S. cerevisiae cln2 rad14 strain, stronger effect = higher value. In short, it runs like this: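 Growth of compound-exposed yeast (cln2 rad14 genotype) measured and expressed as inhibition relative to vehicle.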
Test [5] is described as follows: NCI Yeast Anticancer Drug Screen. Data for the bub3 strain (AID 167). The following applies: S. cerevisiae bub3 mutant strain, stronger effect = higher value. In short, it runs like this: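 Mutant yeast screening strain plus compound; vehicle-treated cultures serve as the 0% inhibition reference.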
Test [6] can be described thus: NCI Yeast Anticancer Drug Screen. Data for the mlh1 rad18 strain (AID 175). The following applies: S. cerevisiae mlh1 rad18 strain growth inhibition, stronger effect = higher value. In short, it runs like this: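 In this whole-cell yeast screen, a strain with altered DNA damage repair is challenged with compound, and its growth is measured against matched vehicle-treated controls.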

[7] abbreviates: at 5.0 µM (retest, dose inferred, filed as 0.5).
Where [8] appears, read: at 50.0 µM (retest, dose inferred, filed as 5.0).

Molecules are shown by their SMILES. Several values for one entry are separate records, joined by “and”; a condition that tells them apart may be missing. Equal values may be shown once. This is part of a sample that, as a whole, favours compounds with a hit. Of some 79,000 tested, about 15% had one in any assay. Some structures have more than one record in an assay (separate samples or runs), and their calls can disagree. Activity calls are given as the source filed them. Cut-off read from the data, not from the text of the source: active = growth inhibition above about 70%; inactive = the rest.

Regarding `Clc1ccc(CNCCCNCc2ccc(Cl)cc2)cc1`, the growth inhibition in test [1] (setting [7]) was 80% (active); in test [1] (setting [8]) it was 15% (inactive); in test [1] (at 50.0 µM) it was 27.8% (inactive); in test [2] (setting [7]), 100% (active); in test [2] (setting [8]) it was 31% (inactive); in test [2] (at 50.0 µM) it was 23% (inactive). Further, the growth inhibition in test [3] (setting [7]) was 67% (inactive); in test [3] (setting [8]) it was 31% (inactive); in test [3] (at 50.0 µM), 50.4% (inactive); in test [4] (setting [7]), 49% (inactive); in test [4] (setting [8]), 13% (inactive); in test [4] (at 50.0 µM), 72% (active). Further, the growth inhibition in test [5] (setting [7]) was 91% (active); in test [5] (setting [8]) it was 20% (inactive); in test [5] (at 50.0 µM) it was 27.3% (inactive); in test [6] (setting [7]) it was 96% (active); in test [6] (setting [8]), 13% (inactive); in test [6] (at 50.0 µM) it was 29.9% (inactive).
For the compound `CCO/C(=C\C=O)C1CCC2C3CC=C4CC(OC(C)=O)CCC4(C)C3CCC12C` (stereo unspecified), the growth inhibition in test [1] (setting [7]) is 7% (inactive); in test [1] (setting [8]), 45% (inactive); in test [1] (at 50.0 µM), 63.4% (inactive); in test [2] (setting [7]), -1% (inactive); in test [2] (setting [8]) it was 75% (active); in test [2] (at 50.0 µM), 51.5% (inactive). Besides, the growth inhibition in test [3] (setting [7]) is 8% (inactive); in test [3] (setting [8]) it was 86% (active); in test [3] (at 50.0 µM) it was 55.9% (inactive); in test [4] (setting [7]), 2% (inactive); in test [4] (setting [8]), 53% (inactive); in test [4] (at 50.0 µM), 55.1% (inactive). For the same compound, the growth inhibition in test [5] (setting [7]) is -3% (inactive); in test [5] (setting [8]), 74% (active); in test [5] (at 50.0 µM) it was 23.4% (inactive); in test [6] (setting [7]), 14% (inactive); in test [6] (setting [8]) it was 94% (active); in test [6] (at 50.0 µM), 53.5% (inactive).
Turning to `C[C@@H](O)[C@H]1CC[C@H]2[C@@H]3CCC4=C/C(=N/O)CC[C@]4(C)[C@H]3CC[C@]12C`, the growth inhibition was 36% (inactive) in test [1] (setting [7]); 51% (inactive) in test [1] (setting [8]); 7.4% (inactive) in test [1] (at 50.0 µM); 15% (inactive) in test [2] (setting [7]); 20% (inactive) in test [2] (setting [8]); 22.2% (inactive) in test [2] (at 50.0 µM). For the same compound, the growth inhibition in test [3] (setting [7]) was 44% (inactive); in test [3] (setting [8]), -34% (inactive); in test [3] (at 50.0 µM) it was 36.1% (inactive); in test [4] (setting [7]), 16% (inactive); in test [4] (setting [8]) it was 78% (active); in test [4] (at 50.0 µM), -0.05% (inactive). In addition, the growth inhibition in test [5] (setting [7]) is -2% (inactive); in test [5] (setting [8]) it was 61% (inactive); in test [5] (at 50.0 µM), 80.8% (active); in test [6] (setting [7]), 54% (inactive); in test [6] (setting [8]) it was 68% (inactive); in test [6] (at 50.0 µM), 36.1% (inactive).
Regarding `CCN(CC)C(=S)Sc1nc2ccccc2s1`, the growth inhibition in test [1] (setting [7]) is -3% (inactive); in test [1] (setting [8]) it was 88% (active); in test [1] (at 50.0 µM) it was 34.2% (inactive); in test [2] (setting [7]) it was -2% (inactive); in test [2] (setting [8]), 87% (active); in test [2] (at 50.0 µM), -12.1% (inactive). Besides, the growth inhibition in test [3] (setting [7]) was 0% (inactive); in test [3] (setting [8]) it was 95% (active); in test [3] (at 50.0 µM), 16.7% (inactive); in test [4] (setting [7]), -7% (inactive); in test [4] (setting [8]) it was 13% (inactive); in test [4] (at 50.0 µM), -54.5% (inactive). The growth inhibition in test [5] (setting [7]) was 24% (inactive); in test [5] (setting [8]) it was 91% (active); in test [5] (at 50.0 µM), 68.1% (inactive); in test [6] (setting [7]), 5% (inactive); in test [6] (setting [8]), 63% (inactive); in test [6] (at 50.0 µM), 18.4% (inactive).
Take `CCCCCCCCCCCCOC(=O)C(C)OC(C)=O` (stereo unspecified): the growth inhibition in test [1] (setting [7]) was 1% (inactive) and 2% (inactive); in test [1] (setting [8]), 99% (active) and 97% (active); in test [1] (at 50.0 µM) it was 98.8% (active) and 98.9% (active); in test [2] (setting [7]) it was -1% (inactive) and 1% (inactive); in test [2] (setting [8]), 99% (active) and 98% (active); in test [2] (at 50.0 µM) it was 98.5% (active) and 98.8% (active). The growth inhibition in test [3] (setting [7]) was 2% (inactive) and 5% (inactive); in test [3] (setting [8]), 99% (active); in test [3] (at 50.0 µM) it was 99.2% (active) and 7.6% (inactive); in test [4] (setting [7]) it was -1% (inactive) and 5% (inactive); in test [4] (setting [8]), 97% (active) and 92% (active); in test [4] (at 50.0 µM) it was 98.8% (active) and 96.5% (active). Also, the growth inhibition in test [5] (setting [7]) was 1% (inactive); in test [5] (setting [8]) it was 99% (active) and 96% (active); in test [5] (at 50.0 µM), 98% (active) and 99.1% (active); in test [6] (setting [7]), -10% (inactive) and 2% (inactive); in test [6] (setting [8]) it was 99% (active); in test [6] (at 50.0 µM), 98.7% (active) and 99% (active).
Take `COc1ccc(-c2c(C#N)c(-c3ccc(C)cc3)n(NS(=O)(=O)c3ccccc3)c(=O)c2C#N)cc1`: the growth inhibition in test [1] (setting [7]) was 94% (active); in test [1] (setting [8]) it was 97% (active); in test [1] (at 50.0 µM), 40.5% (inactive); in test [2] (setting [7]) it was 42% (inactive); in test [2] (setting [8]), 94% (active); in test [2] (at 50.0 µM), 49.8% (inactive). Moreover, the growth inhibition in test [3] (setting [7]) is 41% (inactive); in test [3] (setting [8]), 75% (active); in test [3] (at 50.0 µM) it was 50.8% (inactive); in test [4] (setting [7]), 49% (inactive); in test [4] (setting [8]), 58% (inactive); in test [4] (at 50.0 µM), 66% (inactive). In addition, the growth inhibition in test [5] (setting [7]) is 47% (inactive); in test [5] (setting [8]), 56% (inactive); in test [5] (at 50.0 µM) it was 39.6% (inactive); in test [6] (setting [7]) it was 91% (active); in test [6] (setting [8]), 95% (active); in test [6] (at 50.0 µM) it was 43% (inactive).
In the case of `Nc1ncnc2c(C3OC(CO)C(O)C3O)scc12` (stereo unspecified), the growth inhibition was 12% (inactive) in test [1] (setting [7]); 36% (inactive) in test [1] (setting [8]); 15.8% (inactive) in test [1] (at 50.0 µM); 12% (inactive) in test [2] (setting [7]); 40% (inactive) in test [2] (setting [8]); 26.4% (inactive) in test [2] (at 50.0 µM). Moreover, the growth inhibition in test [3] (setting [7]) is 7% (inactive); in test [3] (setting [8]), 42% (inactive); in test [3] (at 50.0 µM) it was 39.4% (inactive); in test [4] (setting [7]), 21% (inactive); in test [4] (setting [8]), 5% (inactive); in test [4] (at 50.0 µM), 30.9% (inactive). The growth inhibition in test [5] (setting [7]) is -21% (inactive); in test [5] (setting [8]), 30% (inactive); in test [5] (at 50.0 µM), 47.6% (inactive); in test [6] (setting [7]), 14% (inactive); in test [6] (setting [8]), 63% (inactive); in test [6] (at 50.0 µM), 39.4% (inactive).

The values are drawn from PubChem BioAssay (NCI).
